# Data as given in the supplement of paper PMC12067093, “Discovery and optimisation of a covalent ligand for TRIM25 and its application to targeted protein ubiquitination” (Chemical Science, 2025).
# About 21,000 targets were measured; listed, in parts, are those with the largest changes and a random draw of the rest.
# Compound: Cc1cc(ccc1-c1ccccc1)C(=O)N1CCCN(CC1)C(=O)CCl [compound 10]
# Assay: probe-labelled cysteine peptide fold change vs DMSO (competition) (log2 fold change); higher = less target engagement (more negative = stronger competition)
# Conditions: THP-1, incubation time: 4 h
# 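Note: competitive profiling in live THP-1 cells: cysteine peptides tagged with an iodoacetamide desthiobiotin (IA-DTB) probe, intensity after compound treatment relative to DMSO-treated cells.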
# UniProt Q9Y4W6, sequence (Q9Y4W6 whole entry, looked up): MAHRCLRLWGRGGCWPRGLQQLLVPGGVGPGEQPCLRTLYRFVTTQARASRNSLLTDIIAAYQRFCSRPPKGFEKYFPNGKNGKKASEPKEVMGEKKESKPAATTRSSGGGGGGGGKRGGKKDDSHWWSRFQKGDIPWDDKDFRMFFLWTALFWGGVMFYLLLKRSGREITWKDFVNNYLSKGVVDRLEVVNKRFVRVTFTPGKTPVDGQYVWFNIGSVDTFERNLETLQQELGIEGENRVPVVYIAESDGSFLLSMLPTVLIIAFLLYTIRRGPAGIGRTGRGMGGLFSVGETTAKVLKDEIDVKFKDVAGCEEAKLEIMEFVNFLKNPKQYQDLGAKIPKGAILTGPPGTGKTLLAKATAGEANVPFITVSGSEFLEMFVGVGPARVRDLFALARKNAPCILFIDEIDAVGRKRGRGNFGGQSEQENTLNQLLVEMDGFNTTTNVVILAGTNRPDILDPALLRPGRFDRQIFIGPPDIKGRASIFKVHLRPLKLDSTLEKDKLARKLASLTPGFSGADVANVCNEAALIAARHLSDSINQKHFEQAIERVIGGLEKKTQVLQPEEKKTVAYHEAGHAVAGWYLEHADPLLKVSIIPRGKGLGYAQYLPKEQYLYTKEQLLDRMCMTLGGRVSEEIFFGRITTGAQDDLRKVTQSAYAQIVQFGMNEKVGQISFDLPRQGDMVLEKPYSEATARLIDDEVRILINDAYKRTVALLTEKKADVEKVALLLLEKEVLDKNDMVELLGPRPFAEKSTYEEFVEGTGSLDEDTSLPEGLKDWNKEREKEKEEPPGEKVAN
# UniProt O14983, sequence (O14983 whole entry, looked up): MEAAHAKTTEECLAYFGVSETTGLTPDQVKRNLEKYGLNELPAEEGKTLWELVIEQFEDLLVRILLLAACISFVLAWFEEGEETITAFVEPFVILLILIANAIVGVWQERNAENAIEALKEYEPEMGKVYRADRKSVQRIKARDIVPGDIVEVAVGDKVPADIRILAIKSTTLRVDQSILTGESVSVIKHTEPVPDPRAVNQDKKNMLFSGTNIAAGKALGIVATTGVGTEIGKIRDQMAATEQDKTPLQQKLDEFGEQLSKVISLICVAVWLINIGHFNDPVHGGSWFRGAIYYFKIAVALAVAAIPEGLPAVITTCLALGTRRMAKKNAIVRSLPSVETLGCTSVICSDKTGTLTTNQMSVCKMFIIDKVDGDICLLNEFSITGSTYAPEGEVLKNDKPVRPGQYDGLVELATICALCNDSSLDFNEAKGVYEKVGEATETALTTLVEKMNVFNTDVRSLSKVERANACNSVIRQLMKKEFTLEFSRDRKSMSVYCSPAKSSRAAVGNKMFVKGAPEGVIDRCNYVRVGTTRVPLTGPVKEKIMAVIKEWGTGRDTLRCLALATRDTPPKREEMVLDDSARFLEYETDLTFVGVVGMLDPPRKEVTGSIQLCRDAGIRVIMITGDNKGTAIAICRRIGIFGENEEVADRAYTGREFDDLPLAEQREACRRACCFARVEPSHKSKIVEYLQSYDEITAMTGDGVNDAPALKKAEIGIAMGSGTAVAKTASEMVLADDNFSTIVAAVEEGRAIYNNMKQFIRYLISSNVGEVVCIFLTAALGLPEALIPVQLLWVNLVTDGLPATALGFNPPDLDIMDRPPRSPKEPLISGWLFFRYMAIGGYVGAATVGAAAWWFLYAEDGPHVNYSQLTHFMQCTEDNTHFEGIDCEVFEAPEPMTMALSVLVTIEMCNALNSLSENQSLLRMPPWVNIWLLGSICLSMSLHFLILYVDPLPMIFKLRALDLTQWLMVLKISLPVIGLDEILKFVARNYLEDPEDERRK
# UniProt Q6P6C2, sequence (Q6P6C2 whole entry, looked up): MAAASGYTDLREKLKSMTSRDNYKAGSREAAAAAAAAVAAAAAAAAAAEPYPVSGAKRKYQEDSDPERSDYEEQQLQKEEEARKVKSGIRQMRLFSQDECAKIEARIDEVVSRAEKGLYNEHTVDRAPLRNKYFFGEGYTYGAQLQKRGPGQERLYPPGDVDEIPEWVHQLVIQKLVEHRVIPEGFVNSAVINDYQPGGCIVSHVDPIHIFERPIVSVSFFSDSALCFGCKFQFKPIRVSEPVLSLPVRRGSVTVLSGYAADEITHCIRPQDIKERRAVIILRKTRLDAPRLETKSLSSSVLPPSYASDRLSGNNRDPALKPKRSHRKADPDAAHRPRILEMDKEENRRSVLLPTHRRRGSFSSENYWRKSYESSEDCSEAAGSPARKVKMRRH
# UniProt Q96Q83, sequence (Q96Q83 whole entry): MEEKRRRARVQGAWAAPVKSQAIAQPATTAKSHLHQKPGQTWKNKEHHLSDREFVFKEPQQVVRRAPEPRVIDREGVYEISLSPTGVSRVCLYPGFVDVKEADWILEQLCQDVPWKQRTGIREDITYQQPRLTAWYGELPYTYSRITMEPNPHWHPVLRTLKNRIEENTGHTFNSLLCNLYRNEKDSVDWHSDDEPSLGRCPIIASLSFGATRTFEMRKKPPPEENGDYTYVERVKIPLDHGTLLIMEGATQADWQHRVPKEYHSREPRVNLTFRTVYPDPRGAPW
# UniProt P13716, sequence (P13716 whole entry, looked up): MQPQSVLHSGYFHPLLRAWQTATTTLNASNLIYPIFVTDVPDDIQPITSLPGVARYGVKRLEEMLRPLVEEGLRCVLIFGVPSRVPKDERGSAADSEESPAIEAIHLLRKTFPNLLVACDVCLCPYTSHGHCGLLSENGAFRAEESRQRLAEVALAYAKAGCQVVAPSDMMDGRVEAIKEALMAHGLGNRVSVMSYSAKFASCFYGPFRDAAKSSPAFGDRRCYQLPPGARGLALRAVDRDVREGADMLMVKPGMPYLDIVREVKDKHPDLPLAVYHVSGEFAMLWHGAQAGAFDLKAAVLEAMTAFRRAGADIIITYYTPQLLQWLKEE
# UniProt Q6IQ32, sequence (Q6IQ32 whole entry, looked up): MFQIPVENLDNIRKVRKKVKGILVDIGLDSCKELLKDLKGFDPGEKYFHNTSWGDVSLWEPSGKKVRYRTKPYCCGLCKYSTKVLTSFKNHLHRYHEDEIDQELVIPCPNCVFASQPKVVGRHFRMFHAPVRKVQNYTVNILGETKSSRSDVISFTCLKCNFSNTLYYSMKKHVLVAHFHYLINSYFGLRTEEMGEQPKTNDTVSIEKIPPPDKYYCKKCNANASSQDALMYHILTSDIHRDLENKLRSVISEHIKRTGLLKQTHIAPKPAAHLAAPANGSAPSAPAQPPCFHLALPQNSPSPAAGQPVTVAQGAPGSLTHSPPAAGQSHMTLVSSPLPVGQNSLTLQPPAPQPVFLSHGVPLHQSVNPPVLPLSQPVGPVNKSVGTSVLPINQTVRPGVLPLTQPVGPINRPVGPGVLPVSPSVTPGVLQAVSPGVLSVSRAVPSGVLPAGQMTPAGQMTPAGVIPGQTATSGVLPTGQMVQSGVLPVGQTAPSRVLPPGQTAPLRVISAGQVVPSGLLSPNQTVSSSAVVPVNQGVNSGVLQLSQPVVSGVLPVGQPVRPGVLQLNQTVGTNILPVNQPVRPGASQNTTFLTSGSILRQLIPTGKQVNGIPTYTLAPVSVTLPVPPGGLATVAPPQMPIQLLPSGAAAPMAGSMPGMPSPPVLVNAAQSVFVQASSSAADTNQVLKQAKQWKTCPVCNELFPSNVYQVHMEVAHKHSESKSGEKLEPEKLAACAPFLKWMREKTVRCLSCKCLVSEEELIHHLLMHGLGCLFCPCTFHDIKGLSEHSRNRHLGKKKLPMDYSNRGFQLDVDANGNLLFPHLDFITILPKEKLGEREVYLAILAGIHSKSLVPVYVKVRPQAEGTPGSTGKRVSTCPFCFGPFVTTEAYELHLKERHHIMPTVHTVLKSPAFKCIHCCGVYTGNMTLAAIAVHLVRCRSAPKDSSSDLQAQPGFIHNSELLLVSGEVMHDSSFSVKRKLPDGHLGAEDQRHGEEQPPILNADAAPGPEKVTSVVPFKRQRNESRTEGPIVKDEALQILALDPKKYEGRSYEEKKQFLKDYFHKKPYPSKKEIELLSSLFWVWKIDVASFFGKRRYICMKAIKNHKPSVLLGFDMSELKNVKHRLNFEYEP
# UniProt O43747, sequence (O43747 whole entry, looked up): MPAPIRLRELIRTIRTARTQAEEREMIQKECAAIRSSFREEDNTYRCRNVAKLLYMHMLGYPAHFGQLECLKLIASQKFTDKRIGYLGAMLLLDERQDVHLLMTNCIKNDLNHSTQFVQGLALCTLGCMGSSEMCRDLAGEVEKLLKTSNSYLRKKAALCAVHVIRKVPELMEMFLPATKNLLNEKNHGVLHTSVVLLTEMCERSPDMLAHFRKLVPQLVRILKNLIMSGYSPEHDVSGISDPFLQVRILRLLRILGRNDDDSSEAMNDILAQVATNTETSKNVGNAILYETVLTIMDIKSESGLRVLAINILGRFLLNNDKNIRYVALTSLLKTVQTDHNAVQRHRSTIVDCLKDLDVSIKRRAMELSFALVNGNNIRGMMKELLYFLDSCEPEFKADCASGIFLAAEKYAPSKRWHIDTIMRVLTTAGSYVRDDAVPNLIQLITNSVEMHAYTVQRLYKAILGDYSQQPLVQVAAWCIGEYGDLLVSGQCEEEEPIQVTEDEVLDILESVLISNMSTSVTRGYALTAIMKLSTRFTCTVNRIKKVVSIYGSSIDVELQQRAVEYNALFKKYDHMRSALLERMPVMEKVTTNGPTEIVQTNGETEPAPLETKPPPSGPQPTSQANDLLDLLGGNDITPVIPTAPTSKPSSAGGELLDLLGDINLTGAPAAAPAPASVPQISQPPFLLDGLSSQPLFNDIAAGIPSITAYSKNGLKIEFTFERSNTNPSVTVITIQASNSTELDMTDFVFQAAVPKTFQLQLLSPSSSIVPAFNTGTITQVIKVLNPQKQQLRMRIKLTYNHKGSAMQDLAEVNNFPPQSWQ
Target,probe-labelled cysteine peptide fold change (10 µM),probe-labelled cysteine peptide fold change (50 µM)
ATP2B4_P23634_632_TVIEPMACDGLR (UniProt P23634),-0.0204,-0.262
ACSL4_O60488_420_GYDAPLCNLLLFKK (UniProt O60488),-0.291,-1.12
ATP2A1_O14983_349_SLPSVETLGCTSVICSDK (UniProt O14983),-0.0681,-0.0742
AP1G1_O43747_392_ELLYFLDSCEPEFK (UniProt O43747),0.183,0.273
ALAD_P13716_75_CVLIFGVPSR (UniProt P13716),0.166,0.185
ASPSCR1_Q9BZE9_224+225_GDLSRPEDADTSGPCCEHTQEK (UniProt Q9BZE9),-0.786,-1.37
ANLN_Q9NQW6_1037_INLANCTSR (UniProt Q9NQW6),-0.121,-0.171
ANKRD11_Q6UB99_1339_ESACLPEK (UniProt Q6UB99),-0.0313,-0.174
ATRX_P46100_1531_CPITTK (UniProt P46100),-0.402,-1.05
ALKBH3_Q96Q83_201_CPIIASLSFGATR (UniProt Q96Q83),0.189,-0.104
ADNP2_Q6IQ32_220_CNANASSQDALMYHILTSDIHR (UniProt Q6IQ32),0.0714,0.0124
AFG3L2_Q9Y4W6_313_DVAGCEEAKLEIMEFVNFLK (UniProt Q9Y4W6),-0.324,-0.391
ALKBH5_Q6P6C2_100_LFSQDECAK (UniProt Q6P6C2),-0.000108,0.012
ALDH9A1_P49189_267_SPLIIFSDCDMNNAVK (UniProt P49189),0.208,0.2
